Experimental data published in PubChem BioAssay.
Calls of active or inactive are those of the source.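 The calls were made as follows: active = NADPH fluorescence slope more negative than the mean of all samples by about 3 SD, 99.7% confidence; inactive = the rest.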

biological target: Voltage-gated potassium channel subunit beta-2 (Rattus norvegicus) (UniProt P62483); test: enhancers of rat Kvbeta2 NADPH turnover – biochemical, NADPH fluorescence, primary screen (AID 623); details: Recombinant KvBeta, NADPH fluorescence decrease slope, 10 min; at 10 µM; hits give low values;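 also: fluorescence intensity change per second fitted from 20 to 320 s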
Sequence (P62483 whole entry, looked up): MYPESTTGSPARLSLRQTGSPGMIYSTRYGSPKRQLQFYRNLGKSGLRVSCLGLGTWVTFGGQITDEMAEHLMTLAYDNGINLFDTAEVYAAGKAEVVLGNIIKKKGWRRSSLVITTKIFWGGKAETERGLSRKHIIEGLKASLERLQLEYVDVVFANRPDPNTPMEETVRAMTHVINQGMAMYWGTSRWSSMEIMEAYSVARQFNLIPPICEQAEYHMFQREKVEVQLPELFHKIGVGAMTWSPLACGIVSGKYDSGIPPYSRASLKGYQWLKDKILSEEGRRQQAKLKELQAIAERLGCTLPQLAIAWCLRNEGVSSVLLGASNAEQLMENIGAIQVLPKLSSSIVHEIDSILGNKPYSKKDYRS

NADPH fluorescence slope, inactive:
N#CCCN1CCN(S(=O)(=O)c2ccc(S(=O)(=O)NC3CCCCC3)cc2)CC1 -4.3e-06, CCCN(CCC)C(=O)c1c(C)[nH]c(C(=O)OCC)c1C -2.3e-05, c1ccc2c(c1)CC(N1CCCCC1)c1ccccc1N2 (stereo unspecified) -0.000142, CCOC(=O)N1CCN(C(=O)CSc2nnc(Cc3ccccc3)o2)CC1 -3.6e-05, COc1ccc(CCNS(=O)(=O)c2ccc3oc(C(=O)O)c(C)c3c2)cc1OC 6.2e-05, Cc1cc(NC(=O)CSc2nc3c(c(=O)n2Cc2ccccc2)SC(C)C3)no1 (stereo unspecified) -6.8e-05, c1ccc(OCc2nc(-c3ccccc3)no2)cc1 4.5e-05, CC1CCN(C(=O)CCNS(=O)(=O)c2ccccc2)CC1 -2.3e-07, COc1ccccc1Oc1coc2c(CN3CCN(C)CC3)c(O)ccc2c1=O 7e-06, CCS(=O)(=O)N1CCCC(C(=O)NCc2ccccc2Cl)C1 (stereo unspecified) -1.9e-05, Cc1ccc(NC(=O)c2ccco2)c(NC(=O)c2cccs2)c1 2e-06, Cc1cccc(-n2nc3c(c2NC(=O)CCC2CCCCC2)CS(=O)C3)c1C (stereo unspecified) -2.6e-06, Cc1nc(N)c(C#N)c(-c2cccnc2)c1C 1.8e-05, COc1ccc(N2CCN(C(=O)C(C)(C)Oc3ccc(Cl)cc3)CC2)cc1 -4.3e-05, CN1C(=O)CCC1(O)c1ccccc1 (stereo unspecified) 1.8e-06, Cc1cc(=O)n(C)c(=O)n1CCCCCN1CCCC1 -1.1e-05
